In all, about 360,000 compounds went through this assay and about 1,300 (0.36%) were called active. For the sample, actives were picked, then their nearest neighbours and some compounds at random. A number with no mark means an inactive call. Cut-off read from the data, not from the text of the source: active = inhibition above about 19%; inactive = the rest.
Each molecule was assayed on T-cell receptor (TCR) (assay: small molecules blocking TCR binding to CD3 – biochemical, fluorescence, TAMRA-labeled TCR probe, primary screen (AID 651800;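 note: recombinant mutant TCR 2C K166C tagged with TAMRA read by polarization; 0% = receptor in buffer alone and 100% = receptor with positive control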)). Conditions: at 9.4 µM, active compounds read high.

Row | Compound | inhibition
1 | CN1CCN(/N=C/c2ccc(C#N)cc2)CC1 | 51.9% (active)
2 | O=S1(=O)c2ccc(Br)cc2-n2nncc2CN1Cc1cccc(Cl)c1 | 3.21%
3 | CC(=O)N1c2ccccc2N(Cc2ccc([N+](=O)[O-])cc2)C(=O)C1(C)C | -3%
4 | Cc1ccc(C)c(CN2CCC(CNC(=O)C3CCCN(c4ncnc5c4nc4n5CCCCC4)C3)CC2)c1 (stereo not drawn) | -2.34%
5 | COC(=O)N1Cc2ccnnc2CC1c1ccccc1Br (stereo not drawn) | 12%
6 | O=C(Nc1ccccc1)c1ccccc1Br | -6.01%
7 | CCN(CC(=O)Nc1ccc2c(c1)OCO2)S(=O)(=O)c1ccccc1 | -7.59%
8 | COc1ccc(NS(=O)(=O)c2cc(NC(=O)c3ccc(S(=O)(=O)N(C)C)cc3)ccc2N2CCOCC2)cc1 | 1.69%
9 | CCN(CC)c1ccc2cc(C(N)=O)/c(=N\NC(=O)c3ccncc3)oc2c1 | 30.5% (active)
10 | C[C@H](O)[C@@H]1CN2CCc3ccc(-c4ccc5c(c4)OCO5)cc3[C@@H]2C[C@@H]1N(C)C(=O)C1CCCCC1 | 8.65%
11 | CCc1c(-c2ccccc2OC)ncn1CCc1ccccc1OC | 7.58%
12 | Cc1ccc2nc(CN(C)C(=O)[C@@H](Cc3ccccc3)NC(=O)[C@H]3O[C@@H](n4ccc(=O)[nH]c4=O)[C@H](O)[C@@H]3O)[nH]c2c1 | 3.29%
13 | O=C1[C@@H](c2ccccc2)[C@@H](c2ccccc2)N1c1ccccc1 | 4.73%
14 | CCOCC(=O)NCc1ccc2c(c1)cc(C)n2C | 28.4% (active)
15 | O=C(NCc1ccccc1)[C@H]1CCCN1C(=O)[C@@H]1CCCN1C(=O)c1ccc(Cl)cc1Cl | 5.28%
16 | COc1ccc(C2(CNC(=O)Cc3ccc(OC)c(OC)c3)CCCC2)cc1 | 8.2%
17 | CSc1ccc(/C=N/N2CCN(Cc3ccccc3Cl)CC2)cc1 | -2.6%
18 | COc1cc(OC)cc(C(=O)N[C@H](C(=O)Nc2nc3ccccc3[nH]2)C(C)C)c1 | -1.15%
19 | CNC(=S)NNC(=O)c1cccn(Cc2ccccc2)c1=O | 45.4% (active)
20 | NS(=O)(=O)c1ccc(NC(=O)COC(=O)c2c3c(nc4ccccc24)/C(=C\c2ccc4c(c2)OCO4)CCC3)cc1 | 50.3% (active)
21 | O=C(NCC1CCCO1)C(C(=O)c1ccccc1)n1cc(Cl)ccc1=O (stereo not drawn) | 4.24%
22 | CCCCCCCCN1C(=O)[C@@H](CC(=O)N2CCN(C(=O)OCC)CC2)C[C@@]2(C(=O)OC)C1=C[C@H](C1CCCC1)O[C@@H]2C | 6.64%
23 | CCCCNC(=S)NNC(=O)c1cc(C)on1 | 11.9%
24 | Cc1ccccc1C(=O)NNC(=O)CN1C(=O)c2ccccc2C1=O | -5.72%
25 | COC(=O)[C@H](CC(C)C)NS(=O)(=O)c1c(F)cccc1F | -1.84%
26 | COc1ccccc1C(=O)NNC(=O)CCN1C(=O)/C(=C\c2ccccc2)SC1=S | 23.9% (active)
27 | Brc1ccc(COCCc2cn(Cc3ccccc3)c3ccccc23)cc1 | -0.9%

Row | Compound | inhibition
28 | N#Cc1ccc(OCCCN2CCC(C(O)(c3ccccc3)c3ccccc3)CC2)c(F)c1 | -1.37%
29 | CC(C)(C)C(c1nc2ccccc2[nH]1)n1c(Cc2csc3ccccc23)nc2ccccc21 (stereo not drawn) | 5.18%
30 | CCCN1C(=O)c2[nH]nc(-c3ccccc3)c2C1c1ccccc1 (stereo not drawn) | 1.37%
31 | O=C(Nc1cccc2ccccc12)NC1CC1 | 10.8%
32 | CCN(CC)c1ccc(C(=O)N/N=C(\C)c2cccc(OC)c2)cc1 | 6.48%
33 | O=c1[nH]c(-c2ccccc2)cn1C1CCN(Cc2ccc(-c3nc4ccc(F)cc4nc3-c3ccccc3)cc2)CC1 | 12%
34 | O=C(N/N=C/c1cc([N+](=O)[O-])ccc1O)/C(=C\c1cccs1)NC(=O)c1ccccc1 | 30.9% (active)
35 | CC(=O)N1C[C@@H](CO)[C@@H](N(C)C(=O)C(C)(C)C)C[C@H]1c1ccccc1Br | -0.47%
36 | C/C=C/C=C/C(=O)O | 27.1% (active)
37 | CSc1ccc(/C=N/NC(=O)c2cccc(Cl)c2)cc1 | -1.56%
38 | CC(C)CNc1cccc2c1S(=O)(=O)N[C@H](CC(C)C)CO2 | -1.27%
39 | C=CC1=CCN(S(=O)(=O)C(C)(C)C)[C@@H]1CCO | 5.24%
40 | COCCNC(=S)N(C)[C@H]1C[C@H]2c3[nH]c4ccccc4c3CCN2C[C@H]1[C@H](C)O | 10.3%
41 | CC(=O)c1c(C)[nH]c(C(=O)COc2ccc3c(C)cc(=O)oc3c2)c1C | -7.65%
42 | Cc1ncc(CO)c(/C=N/NC(=O)c2cccc(S(=O)(=O)N3CCCC3)c2)c1O | 27.1% (active)
43 | COc1cccc(CNC(=O)[C@H]2CCCN2C(=O)[C@H]2CCCN2C(=O)c2cc(F)cc(F)c2)c1 | -6.91%
44 | COc1ccc(C(=O)NCCSc2ccccc2C)cc1 | -0.19%
45 | COC(=O)[C@]12C[C@H](CC(=O)NCCc3ccccc3OC)C(=O)N(Cc3ccccc3)C1=C[C@H](C(C)C)O[C@@H]2C1CC1 | 0.38%
46 | O=C(O)c1ccc(-n2nc(-c3ccccc3)c3ccccc3c2=O)cc1 | -0.55%
47 | CCCCCCCCN1C(=O)[C@@H](CC(=O)NCc2ccccc2)C[C@@]2(C(=O)OC)C1=C[C@H](C(C)(C)C)O[C@@H]2C | -4.58%
48 | Cc1cc(OC(=O)NCCc2ccc(F)cc2)ccc1F | 1.4%
49 | CN1C(=O)C(Br)(Br)CC1c1cccnc1 (stereo not drawn) | -8.3%
50 | COc1cccc2c1C(=O)c1c(O)c3c(c(O)c1C2=O)CC(O)(C(C)=NNC(=O)c1ccc(Cl)c(Cl)c1)CC3OC1CC(N)C(O)C(C)O1 (stereo not drawn) | 158% (active)
51 | COc1cc2ccc(C(C)=O)c(O)c2cc1OC | -7.1%
52 | COc1ccc2c(-c3ccccc3)cc(SCC(=O)N(C)C3CCS(=O)(=O)C3)nc2c1 (stereo not drawn) | 1.46%
53 | COCc1[nH]nc2c1C(c1ccccc1)N(c1ccccc1)C2=O (stereo not drawn) | 5.26%
